Hits are enriched below; roughly 9.3% of the tested compounds scored in any of these assays.
FLuc counter = qHTS profiling assay for firefly luciferase inhibitor/activator using purifed enzyme and Km concentrations of substrates (counterscreen for miR-21 project). Luciferin 4-monooxygenase (Photinus pyralis), P08659. purified FLuc, Km substrates, luminescence inhibition. Potency, µM (doses to about 57.5 µM), without a hit: at the top dose activity change, negative = inhibition, most hits filed as inhibitors. 360,000 compounds, 6.9% hits. AID 588342, 2011;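 also: plate controls were vehicle for no effect and reference inhibitor for full effect; nearly all actives have a fitted effect of over 55% in size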
Target sequence (P08659 whole entry, looked up): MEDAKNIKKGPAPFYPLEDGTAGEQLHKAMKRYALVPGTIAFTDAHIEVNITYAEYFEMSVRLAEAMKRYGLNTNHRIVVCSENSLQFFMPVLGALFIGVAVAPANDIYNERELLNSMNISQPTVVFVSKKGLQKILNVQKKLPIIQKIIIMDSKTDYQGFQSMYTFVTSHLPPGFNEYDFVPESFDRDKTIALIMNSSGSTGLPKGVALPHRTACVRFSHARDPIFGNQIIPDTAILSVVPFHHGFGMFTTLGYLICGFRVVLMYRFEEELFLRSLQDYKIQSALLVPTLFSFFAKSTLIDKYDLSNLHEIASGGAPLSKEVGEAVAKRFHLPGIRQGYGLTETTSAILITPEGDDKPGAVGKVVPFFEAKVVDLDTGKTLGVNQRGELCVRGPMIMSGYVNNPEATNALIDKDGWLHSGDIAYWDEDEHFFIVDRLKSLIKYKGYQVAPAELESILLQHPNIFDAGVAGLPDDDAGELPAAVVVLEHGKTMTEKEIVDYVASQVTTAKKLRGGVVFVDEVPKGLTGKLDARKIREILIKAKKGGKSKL
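Purified P. pyralis luciferase (10nM final) with 10uM D-luciferin and 10uM ATP (Km levels) in 50mM Tris acetate pH 7.5, 10mM Mg acetate, 0.01% Tween-20, 0.05% BSA; qHTS 6-point titration, ~60 µM downward; luminescence read.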
Rab9 promoter act = qHTS Assay for Rab9 Promoter Activators; Huh7 Rab9 promoter-luciferase reporter, luminescence, 24 h; Potency, µM (doses to about 9.22 µM), for inactives: top-dose activation, negative = inhibition, most hits filed as activators; 320,000 compounds, 2.8% hits; also: % of control where 0% means no effect; nearly all actives have a fitted effect of over 60% in size
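Huh7 cells stably carrying a Rab9 promoter-luciferase reporter, 1500 cells per well in OP-MEM I with 10% FBS, treated with compound 24 hours at 37C. Luciferase activity read by luminescence after 10 minutes with Amplite reagent.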
ELG1 genotoxic = qHTS screen for small molecules that induce genotoxicity in human embryonic kidney (HEK293T) cells expressing luciferase-tagged ELG1. HEK293T ELG1-luciferase reporter, luminescence, 16 h. Potency, µM (highest dose often 46 µM), for the others: top-dose activity change, positive = activation, actives largely listed as activators. 330,000 compounds, 1.3% hits. AID 504466, 2011; also: % of control where 0% means no effect; nearly all actives have a fitted effect of over 60% in size
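DMSO vehicle served as control against compound-treated ELG1-luciferase HEK293T cells; exposure lasted 16 hr at 37 °C and 5% CO2, followed by ONE-Glo luminescence detection after 30 min.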
NPC1 prom act = qHTS Assay for NPC1 Promoter Activators | AID 485313, 2010 | Huh7 NPC1 promoter luciferase reporter, 24 h | Potency, µM (series often up to 9.22 µM), without a hit: at the highest dose activation, most hits filed as activators | 320,000 compounds, 2.4% hits; also: % of control where 0% means no effect; nearly all actives have a fitted effect of over 60% in size
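Luminescence read-out of NPC1 promoter-driven luciferase in stably transfected Huh7 cells; compounds delivered in DMSO and left 24 h at 37C, 5% CO2, qHTS titration format.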
ELG1 DNA repair = qHTS screen for small molecules that inhibit ELG1-dependent DNA repair in human embryonic kidney (HEK293T) cells expressing luciferase-tagged ELG1; HEK293T ELG1-luciferase reporter, luminescence, 16 h; DNA damage induced by 5-fluorouridine; Potency, µM (doses to about 46.1 µM), without a hit: top-dose activity change, negative = inhibition, hits mostly inhibitors; 330,000 compounds, 2.3% hits; also: % is scaled to controls: 0 for no effect and ±100 for the full control effect; nearly all actives have a fitted effect of over 55% in size
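Overnight (16 hr) co-exposure of 2,000 cells/well to 5-fluorouridine and compound at 37 °C preceded detection. Luciferase was quantified via ONE-Glo luminescence; loss of signal denotes inhibition.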
SMN2 splice up = qHTS Assay for Enhancers of SMN2 Splice Variant Expression; HEK293 SMN2-luciferase splicing reporter, luminescence, 30-36 h; Potency, µM (top dose mostly 46.1 µM), for the others: at the top dose activity change, positive = activation, most hits filed as activators; 210,000 compounds, 2.8% hits; also: % of control where 0% means no effect; nearly all actives have a fitted effect of over 55% in size
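HEK293 cells carry an SMN2 minigene-luciferase reporter in which exon 7 inclusion puts luciferase in frame. Cells were seeded at 2000 cells/well, attached for 10-12 hours, then exposed to compounds for 30-36 hours at 37C before ONE-Glo luminescence.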
Starred values were filed as active, the others as inactive; u = inconclusive; x = no result shown. Calls follow the shape of the dose curve; as a rule, active = well fitted curve in the direction sought with a large enough effect; inconclusive = small, poorly fitted or top-dose-only effect, or another doubt; inactive = no such curve, though single readings can be large; an effect the other way counts as inactive or inconclusive. Potency is read from the fitted curve at half-maximal effect.

SMILES	FLuc counter	Rab9 promoter act	ELG1 genotoxic	NPC1 prom act	ELG1 DNA repair	SMN2 splice up
CC(=O)NC(Cc1c[nH]c2ccccc12)C(=O)N1CCc2ccccc2C1 (stereo not given)	2%	0%	-2%	2%	-5%	6%
COC(=O)c1ccc(COn2nnc3ccccc32)cc1	6.7µM*	1µM*	u	1.1µM*	u	13µM*
COCC(=O)Nc1c(C(=O)Nc2ccc3c(c2)OCCO3)oc2ccccc12	x	1.1µM*	3%	1.4µM*	u	7.9µM*
CCN(CC)S(=O)(=O)c1cccc(C(=O)Nc2cc(C)nn2-c2ccccc2)c1	0%	0%	-5%	-1%	23µM*	-23%
CCOC(=O)c1cnc2nc(NCc3ccc(OCC)cc3)[nH]n2c1=O	u	x	x	x	x	8%
O=C(/C=C/c1ccco1)Nc1cccc(NC(=O)/C=C/c2ccco2)n1	1.7µM*	3.2µM*	-3%	u	u	u
Clc1cccc(CSc2ncn(-c3ccccc3)n2)c1	19µM*	22%	u	16%	u	u
Cc1ccc(-c2nc(C)sc2CC(=O)Nc2nnc(C)s2)cc1	-14%	-3%	3%	-5%	4%	4%
C/C(=N\NC(=O)c1c[nH]c2ccccc12)c1ccco1	12µM*	4µM*	7.9µM*	5.6µM*	u	14µM*
C=CCOc1ccc(CNc2nccs2)cc1OCC	-18%	-2%	2%	-2%	-2%	-24%
COc1ccc(C2=NOC(Cn3nc(C(=O)NCc4ccco4)cc3-c3ccccc3)C2)cc1 (stereo not given)	0%	1%	-9%	-4%	u	x
CCc1ccc(/C(C)=N/NC(=O)c2c[nH]c3ccccc23)s1	u	17%	1%	16%	12%	x
O=C(Nc1ccc2c(c1)Cc1ccccc1-2)c1cccnc1	6.7µM*	3.2µM*	-1%	u	u	x
O=C(Cn1c(=O)n(Cc2ccc(C(=O)NCc3ccccc3Cl)cc2)c(=O)c2ccccc21)Nc1ccc(F)c(Cl)c1	1%	x	x	x	x	-3%
Cc1ccc(OCC(=O)Nc2cccc(O)c2)cc1C	5.4µM*	u	u	u	u	-5%
CCOC(=O)c1[nH]c2ccc(F)cc2c1NC(=O)CN1CCc2cc(OC)c(OC)cc2C1	-1%	11%	-16%	1%	6.5µM*	-25%
Cc1cc(O)cc(O)c1C(=O)Cc1ccccc1	-9%	2%	-11%	-2%	10µM*	-15%
Clc1cccc(Nc2ncnc3c2nc2n3CCCCC2)c1	6.7µM*	x	x	x	x	x
CCOc1ccc(NC(=S)NC(=O)c2c(Cl)cnn2CC)c([N+](=O)[O-])c1	1%	-5%	2%	-4%	1%	0%
O=C(N/N=C\c1ccc(F)cc1)c1ccc(F)cc1	19µM*	u	u	u	u	u
COc1ccc(-c2cn[nH]c2C)cc1	-9%	-3%	-7%	5%	u	x
COc1ccccc1-n1c(SCC(=O)N2CCOCC2)nc2cccnc21	-1%	1%	-2%	2%	6%	5%
CCOc1ccc(C(=O)COC(=O)CNC(=O)C2CCCCC2)cc1	9.5µM*	-5%	2%	-2%	12%	x
CC(C)c1ccc(OCC(=O)Nc2cc(-c3nc4ncccc4o3)ccc2Cl)cc1	1%	x	x	x	x	4%
CNc1ccc(Cl)nn1	0%	-9%	2%	-2%	-11%	12%
SMILES	FLuc counter	Rab9 promoter act	ELG1 genotoxic	NPC1 prom act	ELG1 DNA repair	SMN2 splice up
Cn1c(=O)c2c(nc(CN3CCc4ccccc4C3)n2Cc2ccccc2)n(C)c1=O	0%	-4%	-4%	-4%	16µM*	-39%
Cc1nc(NC(=O)/C=C/c2ccco2)sc1C	u	-6%	u	-4%	u	11µM*
CN(Cc1cccc(Cl)c1Cl)C(=O)c1ccc(NC(=O)CC#N)cc1	-1%	1%	1%	2%	0%	-8%
CCOc1ccc(/C=C2\CCC(C3CCCC3)C2=O)cc1OC (stereo not given)	u	10%	12%	19%	u	x
Cc1cc(N2CCC(C)CC2)n2ncc(-c3ccccc3)c2n1	0.76µM*	0.32µM*	0.41µM*	0.35µM*	u	-38%
Cc1cc(C)n(-c2ccc(C(=O)Nc3nnc(C)s3)cc2)n1	13µM*	u	u	13%	u	2%
COc1ccc(C2=NOC(CN3C(=O)c4ccccc4S3(=O)=O)C2)cc1 (stereo not given)	2.1µM*	0.89µM*	u	1.3µM*	u	u
Fc1cccc(/C=N/Nc2nc3ccccc3[nH]2)c1	8.5µM*	3.2µM*	u	u	u	u
Cc1ccc(Nc2ncnc3c2nc2n3CCCC2)c(Br)c1	3.8µM*	x	x	x	x	x
CC(=O)c1cccc(Nc2nc(N3CCOCC3)nc(N3CCOCC3)n2)c1	-1%	0%	0%	-4%	u	x
Cc1ccc(SCc2nc(N)nc(Nc3ccccc3C)n2)c(C)c1	27µM*	5%	2%	5%	3%	-14%
COc1ccc(NC(=O)Nc2nnc(-c3ccco3)s2)cc1	u	1.3µM*	u	0.89µM*	u	x
COc1ccc(OCc2cc(C(=O)N3CCC(c4ccccc4)CC3)no2)c(Cl)c1	24µM*	2.8µM*	16%	u	-2%	x
O=C(COc1ccccc1)n1nc(-c2ccc(Cl)cc2)nc1NCc1ccco1	u	u	21µM*	29%	u	16µM*
COc1ccc(/C=N\NC(=O)c2ccc(-c3ccccc3)cc2)c(OC)c1OC	1%	-4%	6%	-1%	0%	x
Cc1ccc(C)c(NC(=O)C2CCN(C(=O)c3cccs3)CC2)c1	2%	-1%	0%	-3%	-5%	x
Cc1c(Cl)cccc1Nc1ccccc1C(=O)O	17µM*	-2%	-2%	-5%	-22%	-2%
CCCNC(=O)CCn1cc(-c2ccc(OC)cc2)nc1-c1ccncc1	5%	-1%	6%	3%	8%	x
O=C(Nc1nnc(-c2ccncc2)o1)c1ccccc1	u	11%	3%	9%	-4%	21%
COc1ccc2nc3oc(C(=O)Nc4cccc(C(F)(F)F)c4)cc3cc2c1	0%	x	x	x	x	x
CCOC(=O)/C(C#N)=N/Nc1ccc(S(=O)(=O)N2CCc3ccccc32)cc1	-1%	-3%	-15%	-4%	u	-58%

Screening results from PubChem BioAssay.
